This is an account of results in PubChem BioAssay (NCATS).

Records with an inconclusive call do not appear. Activity calls are given as the source filed them. Calls come from the whole dose curve. Bridge positions count the residues as written; N and C are the ends. Peptide text beside a SMILES is read from it.
% is set by controls: 0 for no effect and ±100 for the full control effect.

This assay is described as follows: Primary qHTS for Huh7 cytotoxicity: counterscreen for inhibitors of MERS-S pseudotyped particle cell entry (AID 1479147). As to conditions: cell viability read-out; series mostly up to 57.1 µM; activity change, negative = cytotoxicity: at the top concentration.
On to `C[C@]12C=CC(=O)C=C1CC[C@@H]1[C@@H]2[C@@H](O)C[C@@]2(C)[C@H]1CC[C@]2(O)C(=O)COP(=O)(O)O`, for which the activity change, negative = cytotoxicity is -13.3% [at 11.4 µM] (inactive).
Take `COc1ccc(CNCC(O)COc2ccc3[nH]c(=O)ccc3c2)cc1OC` (stereo not given): the result was inactive.
Consider `Cc1ncc(COP(=O)(O)O)c(CN)c1O`, for which the “activity change, negative = cytotoxicity” value is -1.65% (inactive).
In the case of `Cn1nnnc1SCC1=C(C(=O)O)N2C(=O)[C@@H](NC(=O)[C@H](OC=O)c3ccccc3)[C@H]2SC1`, the outcome was inactive.
In the case of `CCC(=O)OC1(C(=O)CCl)C(C)CC2C3CC(F)C4=CC(=O)C=CC4(C)C3(F)C(O)CC21C` (stereo not given), the “activity change, negative = cytotoxicity” value was 2.48% (inactive).
With `CC(OC(=O)NCC1(CC(=O)O)CCCCC1)OC(=O)C(C)C` (stereo not given), the result was inactive.
Turning to `Cc1c(Cl)c(C)[n+]([O-])c(Cl)c1-c1noc(-c2cc(O)c(O)c([N+](=O)[O-])c2)n1`, the result was inactive.
In the case of `CCCCCCCCCCCCCCCC(=O)OCC(O)C1OC(=O)C(O)=C1O` (stereo not given), the outcome was inactive.
As for `CC(C)(C)NCC(O)c1ccc(O)c(CO)n1` (stereo not given), the “activity change, negative = cytotoxicity” value was -2% (inactive).
Turning to `CC(C)N(CCCCOCC(=O)NS(C)(=O)=O)c1cnc(-c2ccccc2)c(-c2ccccc2)n1`, the result was inactive.
On the same count and under the same terms, the entry for `CC[N+](CC)(CC)CCC(O)(c1ccccc1)C1CCCCC1` (stereo not given) is “inactive”; for `O=P(O)(O)OC1C(OP(=O)(O)O)C(OP(=O)(O)O)C(OP(=O)(O)O)C(OP(=O)(O)O)C1OP(=O)(O)O` (stereo not given) it is “inactive”.
With `CC[C@@H]1CCN[C@H](C(=O)N[C@@H]([C@H]2O[C@H](SC)[C@H](O)[C@@H](O)[C@H]2O)[C@H](C)Cl)C1`, the “activity change, negative = cytotoxicity” value was -6.33% (inactive).
As for `N=c1ccn2c(n1)O[C@@H]1[C@@H](O)[C@H](CO)O[C@@H]12`, the result was inactive.
Still for that read-out and setting: to `O=C(O)c1cc(O)c2c(c1)[C@H]([C@H]1c3cc(C(=O)O)cc(O)c3C(=O)c3c(O[C@@H]4O[C@H](CO)[C@@H](O)[C@H](O)[C@H]4O)cccc31)c1cccc(O[C@@H]3O[C@H](CO)[C@@H](O)[C@H](O)[C@H]3O)c1C2=O` belongs “inactive [at 26.4 µM]”.
For the molecule `CC1CCC(C(C)C)C(OC(=O)c2ccccc2O)C1` (stereo not given), the “activity change, negative = cytotoxicity” value was -1.64% (inactive).
For the molecule `[Mn].[O]=[Mn][OH].[O]=[Mn][OH]`, the “activity change, negative = cytotoxicity” value was 0.99% (inactive).
`CCCCC(CC)COc1ccc(-c2nc(-c3ccc(OC)cc3)nc(-c3ccc(OCC(CC)CCCC)cc3O)n2)c(O)c1` (stereo not given): the activity change, negative = cytotoxicity is -14.4% [at 5.34 µM] (inactive).
Consider `CC(C)(C)C(=O)OCOC(=O)[C@@H]1N2C(=O)[C@@H](N=CN3CCCCCC3)[C@H]2SC1(C)C`, for which the result was inactive.
For `NCCCC[C@H](NC(=O)[C@@H]1CCCN1C(=O)[C@@H]1CSSC[C@H](NC(=O)CNC(=O)CNC(=O)CN)C(=O)N[C@@H](Cc2ccc(O)cc2)C(=O)N[C@@H](Cc2ccccc2)C(=O)N[C@@H](CCC(N)=O)C(=O)N[C@@H](CC(N)=O)C(=O)N1)C(=O)NCC(N)=O` (H-GGGCYFQNCPKG-NH2; disulfide 4-9), the result was inactive.
On the same count and under the same terms, the entry for `CN1c2c(nc(N)[nH]c2=O)NC[C@@H]1CNc1ccc(C(=O)N[C@@H](CCC(=O)O)C(=O)O)cc1` is “inactive [at 5.34 µM]”; for `O=C(O)C(O)[C@H](O)[C@H](O)[C@H](O)[C@H](O)CO` (stereo not given in full) it is “inactive”; for `CC(=O)N(CC(C)C(=O)O)c1c(I)cc(I)c(N)c1I` (stereo not given) it is “inactive”.
In the case of `CCCCN(CCCC)C(=S)[S-].CCCCN(CCCC)C(=S)[S-].[Zn+2]`, the outcome was inactive.
For `C=C1c2c(Cl)ccc(O)c2C(O)=C2C(=O)[C@@]3(O)C(O)=C(C(N)=O)C(=O)[C@@H](N(C)C)[C@@H]3[C@@H](O)[C@H]12`, the “activity change, negative = cytotoxicity” value was -1.86% (inactive).
The same measure, in the same setting: to `C=CC1(C)CC(=O)C2(O)C(C)(O1)C(OC(C)=O)C(OC(=O)CCN(C)C)C1C(C)(C)CCC(O)C12C` (stereo not given) belongs -21.9% (inactive).
With `Cc1ccc(S(=O)(=O)O)cc1`, the outcome was inactive.
With `COc1cc(N)cn[n+]1-c1ccccc1`, the result was inactive.
On to `COc1nc2ccc(Br)cc2cc1[C@@H](c1ccccc1)[C@@](O)(CCN(C)C)c1cccc2ccccc12`, for which the “activity change, negative = cytotoxicity” value is 2.72% (inactive).
Take `COc1ccc2c(=O)c(C)c(-c3ccccc3)oc2c1CN(C)C`: the result was inactive.
With `O=C(Nc1ccc(O)cc1)c1ccccc1O`, the “activity change, negative = cytotoxicity” value is -16% (inactive).
`COC1=C(C(=O)O)N2C(=O)[C@@H](NC(=O)[C@H](N)C3=CCC=CC3)[C@H]2SC1`: the result was inactive.
As to `CCOC(=O)[C@@H](N)CS`, the result was inactive.
The same measure, in the same setting: the entry for `CO/N=C(\C(=O)N[C@@H]1C(=O)N2C(C(=O)OCOC(=O)C(C)(C)C)=C(/C=C\c3scnc3C)CS[C@H]12)c1csc(N)n1` is “inactive”.
For the molecule `Cc1c(C)c2c(c(C)c1OC(=O)CCC(=O)O)CC[C@@](C)(CCC[C@H](C)CCC[C@H](C)CCCC(C)C)O2`, the outcome was inactive.
As to `C#C[C@]1(OC(C)=O)CC[C@H]2[C@@H]3CCC4=CC(=O)CC[C@@H]4[C@H]3CC[C@@]21C`, the “activity change, negative = cytotoxicity” value is -24.1% (inactive).
With `CCCCCCCCCCCCCCCCCC(=O)OCCO`, the result was inactive.
On to `CN[C@@H]1[C@@H](O)[C@@H](O[C@@H]2[C@@H](O)[C@H](OC3O[C@H](CN)[C@@H](O)[C@H](O)[C@H]3O)[C@@H](N)C[C@H]2NC(=O)[C@@H](O)CN)OC[C@]1(C)O` (stereo not given in full), for which the “activity change, negative = cytotoxicity” value is -20.6% [at 26.4 µM] (inactive).
In the case of `C=Cc1c(C)c2cc3nc(c(CC(=O)N[C@@H](CC(=O)O)C(=O)O)c4nc(cc5[nH]c(cc1[nH]2)c(C)c5CC)C(C)=C4C(=O)O)[C@@H](CCC(=O)O)[C@@H]3C`, the “activity change, negative = cytotoxicity” value was 3.48% (inactive).
The same measure, in the same setting: the figure for `CC(C)CCC[C@@H](C)[C@H]1CC[C@H]2[C@@H]3CC=C4C[C@@H](O)CC[C@]4(C)[C@@H]3CC[C@]12C` is 1.56% [at 26.4 µM] (inactive).
